Neddylation inh: cullin neddylation inhibition | AID 651699 | P61081+Q13564 | TR-FRET cullin neddylation, biochemical | inhibition, % at 25 µM | hit rate 0.58% among 360,000; in the data active = inhibition above about 36%
INS-1E GSIS act: primary screen for activators of insulin secretion dependent on glucose, INS-1E cells, GLuc reporter luminescence; INS-1E GLuc reporter insulin secretion, 2-3 h; activation, % at 16.6 µM; hit rate 0.61% among 370,000;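 active = lowest replicate activation of at least 40%, so every replicate reaches that level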;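 also: 0% = median of neutral control wells and 100% = median of IBMX positive control wells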
dFosB act-1: activators of mouse delta FosB homodimer; P13346; purified delta FosB, TAMRA-CDK5 oligo fluorescence polarization; percent of positive-control signal above neutral wells; activation, % at 25 µM; hit rate 0.99% among 340,000; AID 493131;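 active = mean activation above about 17%, with every replicate also reaching it, limit read from the data, passing the limit was not always enough; inconclusive = only one of the two conditions met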
Vif imaging: HIV Vif inhibition. HEK293T cells, Vif self-association by quenched fluorescence, imaging, 24 h. inhibition, % at 7.49 µM. hit rate 0.35% among 340,000; in the data active = inhibition above about 50%, passing the limit was not always enough; inconclusive = no clear call, values can overlap the other calls; inactive = below about 31%
A1 inh: inhibitors of the anti-apoptotic protein A1, read as caspase activation; MEF A1-2A-BIM cells, Caspase-Glo 3/7 luminescence, 3 h; percent of clofoctol response, vehicle zero; caspase activation, % (test concentration not listed); hit rate 0.066% among 330,000; AID 2462;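 active = over half of replicate activation scores above 10%, or exactly half above 10 with the replicate mean above 10; inconclusive = replicate mean below 10 yet half the replicates above 10; inactive = over half of replicates below 10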
dFosB act-2: activators of mouse delta FosB homodimer DNA binding | shares compounds with dFosB act-1 | purified delta FosB, TAMRA-CDK5 oligo fluorescence polarization; normalised: neutral wells 0, positive control 100 | activation, % at 24.9 µM | 2,400 tested, under 10 active | AID 588690;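 active = highest replicate activation at or above 34% and every replicate reaching that threshold; inconclusive = meets only one of the two criteria; inactive = meets neither criterion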;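 also: higher polarization means more probe DNA bound by delta FosB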
Active calls of the source: *; u = inconclusive; x = not tested or not shown. Rows were chosen to be rich in hits. Some 1.9% of all compounds tested hit in one or more screens of this group.

SMILES	Neddylation inh	INS-1E GSIS act	dFosB act-1	Vif imaging	A1 inh	dFosB act-2
COC(=O)c1ccc(C2C(Oc3ccc(OC)cc3)C(=O)N2CCc2ccc(F)cc2)cc1 (stereo not drawn)	7	113*	23*	3	-1	-1
c1ccc(-n2nnc3ccccc32)cc1	5	17	-6	-3	0	x
COc1ccc(NC(=O)C2CCCN(S(=O)(=O)c3ccc4[nH]c(=O)ccc4c3)C2)cc1 (stereo not drawn)	-17	-9	17*	24	-1	2
O=C(COC(=O)c1ccccc1O)Nc1cccc2ccccc12	x	7	39*	-1	0	-2
Cc1cc2cc(C)c3nnc(SCC(=O)Nc4ccc(S(=O)(=O)N5CCCCC5)cc4)n3c2cc1C	3	x	22*	-2	-1	2
O=C(Nc1ccc([N+](=O)[O-])cc1Br)c1cc2ccccc2nc1Cl	-3	-2	113*	1	2	-6
CCOc1ccccc1CNC(=O)CCNC(=O)Cn1ccc2ccccc2c1=O	6	7	23*	-19	0	2
Cc1cccc(S(=O)(=O)N2C[C@@H](O)COC[C@@H]3O[C@H](CC(=O)NCc4ccc5c(c4)OCO5)CC[C@H]32)c1	x	3	x	x	x	x
COc1ccc(C(=O)Nc2ccc3c(c2)C(=O)N(C)C[C@@H](OC)[C@@H](C)CN[C@H](C)CO3)cc1	x	9	x	x	x	x
CNC[C@@H]1Oc2ccc(NS(C)(=O)=O)cc2C(=O)N(C)C[C@H]1C	x	-5	x	x	x	x
COc1ccc(Cl)cc1NC(=O)c1[nH]c(C)c(C(C)=O)c1C	-127	-6	36*	0	0	4
CCCCn1c(N)c(N(CC(C)C)C(=O)C2CCN(S(=O)(=O)c3ccc(C)c(C)c3)CC2)c(=O)[nH]c1=O	-3	10	u	-4	0	x
Cc1cc(C)n(CC(=O)NNC(=O)CCCOc2ccc(Cl)c(C)c2)n1	10	-1	21*	x	0	-2
CN(C)C(CNC(=O)c1ccc(Br)cc1)c1ccco1 (stereo not drawn)	-5	19	-7	-7	0	x
CCN1CCN(c2ccc(NC(=O)c3ccc(Br)o3)cc2)CC1	3	7	1	7	x	x
O=C(COc1ccccc1)Nc1nc2cc3c(cc2s1)OCO3	-196	-3	28*	5	0	1
C[C@H](CO)N1C[C@H](C)[C@H](CN(C)S(=O)(=O)c2ccc(F)cc2)Oc2ccc(NS(=O)(=O)c3ccc(F)cc3)cc2C1=O	x	-17	x	x	x	x
O=C(C[C@H]1CC[C@@H]2[C@H](COC[C@H](O)CN2Cc2cccc(-c3ccncc3)c2)O1)N1CCCCC1	x	-2	x	x	x	x
O=C(CSc1nc(-c2cccs2)nc2ccccc12)NC1CCS(=O)(=O)C1 (stereo not drawn)	1	-1	34*	-1	-1	-3
Cc1cccc(Nc2nc(N)nc(-c3oc4ccccc4c3C)n2)c1	21	19	78*	-3	1	-1
NS(=O)(=O)c1ccc(CCNC(=O)c2cc(-c3ccccn3)nc3ccc(Br)cc23)cc1	-273	-8	32*	27	0	-6
Cc1ccc(NC(=O)CN(C)S(=O)(=O)c2cccc3cccnc23)cc1	0	8	-8	6	0	x
Cc1ccc(-n2c(O)c(C=NCc3ccccn3)c3ccccc3c2=O)cc1	-13	1	26*	-23	0	5
CN1CCN(S(=O)(=O)c2ccc(Sc3nc4ccccc4[nH]3)c3nsnc23)CC1	-22	x	40*	-2	0	-8
CO[C@@H]1CN(C)C(=O)c2ccc(NS(=O)(=O)CC(F)(F)F)cc2OC[C@@H](C)N(C(=O)NC(C)C)C[C@@H]1C	x	4	x	x	x	x
SMILES	Neddylation inh	INS-1E GSIS act	dFosB act-1	Vif imaging	A1 inh	dFosB act-2
CC(C)NC(=O)N(C)C[C@@H]1OCCCC[C@H](C)Oc2ccc(NS(=O)(=O)c3ccc(Cl)cc3)cc2C(=O)N([C@@H](C)CO)C[C@H]1C	x	-13	x	x	x	x
CCOc1cc(NC(=O)c2ccco2)c(OCC)cc1NC(=O)c1ccco1	x	23	-13	0	1	x
COc1ccc2[nH]c3nc(SCc4nnc(-c5ccccc5)o4)nnc3c2c1	-15	x	19*	-6	0	2
C/C=C/c1ccc([C@H]2[C@@H](CO)N(C(=O)C3CCC3)C23CN(C(=O)NC(C)C)C3)cc1	x	-7	x	x	x	x
COc1ccc(OCc2nnc(NC(=O)Nc3ccc(F)cc3)s2)cc1	-8	31	73*	-2	0	-1
C[C@H](CO)N1C[C@H](C)[C@@H](CN(C)C(=O)c2ccccn2)Oc2cc(C#Cc3ccccc3)ccc2S1(=O)=O	x	-7	x	x	x	x
O=C(c1ccc(Cl)cc1)N1CCN(c2ccc(N3CCOCC3)nn2)CC1	x	x	x	9	x	x
Cc1cc(NC(=O)CSc2nnc(Nc3ccccc3C)s2)no1	-6	9	62*	8	-1	0
CN(CC(=O)Nc1ccc(F)cc1)C(=O)CSc1nncs1	-8	-7	-5	16	-1	x
Cc1ccc(S(=O)(=O)N[C@@H]2C=C[C@H](CC(=O)N3CCN(c4ccccc4)CC3)O[C@@H]2CO)cc1	x	2	x	x	x	x
CCCN(CCC)CCCNC(=O)CC(C(=O)N1CCc2ccccc21)n1ccnc1 (stereo not drawn)	-3	-4	-5	x	0	x
O=C(CCc1nc2ccccc2c(=O)[nH]1)Nc1nc(-c2cccs2)cs1	20	-9	26*	-7	1	-1
O=C(O)c1ccc2c(c1)SC1=NS(=O)(=O)CCN12	8	-7	-5	-1	0	x
CCCNC(=O)[C@H]1[C@H](CO)[C@H]2Cn3c(ccc(-c4ccc(F)cc4)c3=O)[C@H]2N1CCC	x	-9	x	x	x	x
CCNCC(=O)N1c2ccccc2CCc2ccc(NC(=O)OCC)cc21	-9	x	-1	49	-3	x
Cc1ccc(S(=O)(=O)Nc2ccc3c(c2)CC(=O)N([C@@H](C)CO)C[C@@H](C)[C@@H](CN(C)Cc2ccc(-c4ccccc4)cc2)O3)cc1	x	0	x	x	x	x
COc1ccc(S(=O)(=O)N[C@@H]2CC[C@@H](CCn3cc(-c4cccc(F)c4)nn3)O[C@H]2CO)cc1	x	-21	x	x	x	x
Cn1ncc2c(Nc3cccc(Cl)c3)nc(Nc3cccc(Cl)c3)nc21	x	12	31*	1	-1	1
Cc1nn(Cc2c(Cl)cccc2Cl)c(C)c1NC(=O)c1sc2ccccc2c1Cl	-12	x	40*	x	1	5
Cc1ccc(S(=O)(=O)N(C)C[C@@H]2OCCCC[C@H](C)Oc3ccc(NC(=O)CCC(F)(F)F)cc3C(=O)N([C@H](C)CO)C[C@H]2C)cc1	x	-22	x	x	x	x
CCc1ccc(-n2nnnc2SCC(=O)Nc2ccc(NC(C)=O)cc2)cc1	3	-5	18*	0	1	8
O=C(NC(NC(=O)c1c(F)cccc1F)c1ccc([N+](=O)[O-])cc1)c1c(F)cccc1F	-10	22	24*	2	0	5

Source: PubChem BioAssay
